# Measured values: the supplement of paper PMC4723716
# Over roughly 3,600 compounds, “viability index relative to DMSO control” has its median near 0.81; the lowest 2% begin near 0.13. The entries come from a sample that favours the lowest values as a whole.
# Test system: Plasmodium falciparum NF54 stage V gametocytes
# Assay: viability index relative to DMSO control (fraction); higher = less gametocyte killing
# Conditions: 1.25 µM, incubation time: 72 h
# 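Also: Saponin-lysis sexual stage assay in serum-free medium: MitoTracker Red CMXRos staining plus saponin, high-content imaging, particle count per well divided by plate mean of DMSO wells.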
row,SMILES,viability index
1,COc1ccc2nc(Nc3nc(-c4ccccn4)cs3)sc2c1,0.331
2,CCN(CC)c1ccc(C=C(C#N)c2nc3ccccc3[nH]2)o1,0.609
3,COc1ccc(C2CC(=O)C3=C(C2)NC(=O)CC3c2ccc([N+](=O)[O-])cc2)cc1OC (centres undefined),0.406
4,c1ccc2c(c1)[nH]c1c(NCCN3CCCCC3)ncnc12,1.09
5,CC(C)c1nc(N2CCN(C(=O)Nc3ccccc3)CC2)c(C#N)c2c1COC(C)(C)C2,0.0954
6,O=C(Nc1ccc(-c2nc3ccccc3[nH]2)cc1)c1cccc(C(=O)Nc2ccc(-c3nc4ccccc4[nH]3)cc2)n1,0.0331
7,CCCc1ccc(C(=O)NC(=O)c2ccccc2O)cc1,1.05
8,CC(C)CN1C(=O)c2ccccc2C(C(=O)Nc2ccc(C(C)C)cc2)C1c1cccs1 (centres undefined),0.281
9,CCOC(=O)C1CCN(C(=O)c2c(C)oc3c2C(=O)c2ccccc2C3=O)CC1,0.0992
10,CC(=O)N(C1=C(N2CCN(C)CC2)C(=O)c2ccccc2C1=O)c1cc(C)cc(C)c1,0.521
11,Cc1cc(C)cc(NC2=C(N)C(=O)c3ccccc3C2=O)c1,0.707
12,NC12CC3CC(C1)CC(SSC14CC5CC(CC(N)(C5)C1)C4)(C3)C2,0.11
13,Cc1nonc1C(=O)NN=Cc1ccc([N+](=O)[O-])o1,0.871
14,CNC(=O)c1nn(C)c2c1CC(NCC1CCCCC1)CC2 (centres undefined),0.702
15,CC(=O)N(C1=C(N2CCCC2)C(=O)c2ccccc2C1=O)c1ccc(F)c(F)c1,0.743
16,Cc1ccc(-c2cc3c(nn2)-c2ccccc2C3=O)cc1,0.65
17,Cc1ccc(-c2nc3cc(NC(=O)c4ccc([N+](=O)[O-])o4)ccc3o2)cc1Br,0.0755
18,COc1ccc(-c2cc(C3CCN(c4nc(N)c5cc(OC)c(OC)cc5n4)CC3)n[nH]2)cc1OC,1.17
19,COc1cc(C=C(C#N)c2nc3ccccc3[nH]2)ccc1OCc1ccccc1Cl,0.678
20,CCCn1c(=N)c(C(=O)NC2CCCCC2)cc2c(=O)n3cccc(C)c3nc21,1.15
21,CC(=O)N(C1=C(N(C)C)C(=O)c2ccccc2C1=O)c1ccc(F)c(F)c1,0.0288
22,CN(C)CCN1CCN(c2ccnc3cc4ccccc4cc23)CC1,0.84
23,COC(OC)C(C)=NNC(N)=S,0.112

row,SMILES,viability index
1,CCC(C)(C)c1ccc(Oc2ccc(NC(=O)c3ccc([N+](=O)[O-])o3)cc2)cc1,0.362
2,COc1ccc(C=NNc2cc(C)nc3ccccc23)cc1,0.946
3,COc1ccccc1NC1=CC(=NS(=O)(=O)c2ccccc2)c2ccccc2C1=O,0.247
4,COc1ccc(S(=O)(=O)N=C2C=C(Nc3ccccc3)C(=O)c3ccccc32)cc1,0.232
5,O=C(Cc1ccc(Cl)cc1)NNS(=O)(=O)c1ccc([N+](=O)[O-])cc1,0.939
6,CCOC(=O)c1c(NC(=O)Cc2ccc([N+](=O)[O-])cc2)sc2c1CCCC2,1.02
7,CCOC(=O)C1=C(C)NC2=C(C(=O)CC(c3ccc(Cl)cc3)C2)C1c1ccc(Br)cc1 (centres undefined),0.725
8,COc1ccc(C=NNc2cc(C)nc3ccc(OC)cc23)c(OC)c1,0.591
9,C[n+]1ccccc1C=Cc1cc(Br)ccc1O,0.819
10,O=C(C1CCN(c2nnnn2-c2ccccc2)CC1)N1CCc2ccccc2C1,0.826
11,Cc1n(C)c2ccccc2[n+]1CC(=O)c1ccccc1,0.785
12,O=C(C=Cc1ccccc1)Nc1ccc(-c2nc3cc(NC(=O)C=Cc4ccccc4)ccc3[nH]2)cc1,0.11
13,Cc1cc(N2CCC(C)CC2)nc2ccc(NC(=O)c3ccc([N+](=O)[O-])o3)cc12,0.12
14,CN(C)CCNc1c2c(nc3ccccc13)CCC2,0.953
15,O=C(Nc1ccc(-c2nc3ccc(NC(=O)c4ccc(Br)o4)cc3[nH]2)cc1)c1ccc(Br)o1,1.1
16,CC(C)(C)CC(C)(C)c1ccc(O)c(CN2CCN(CCC#N)CC2)c1,0.735
17,CCOc1ccc(Nc2cc(=O)oc3ccccc23)cc1,0.618
18,N#CC(=CC=Cc1ccc([N+](=O)[O-])o1)c1nc2ccccc2[nH]1,0.0143
19,O=C(Nc1ccc(-c2nc3ccccc3[nH]2)cc1)c1ccc(-c2cccc([N+](=O)[O-])c2)o1,0.751
20,CCOC(=O)c1c(NC(=O)CSc2nnc(CNC(=O)c3ccc(C)c(C)c3)n2C2CCCCC2)sc2c1CCC2,0.784
21,COc1ccc(CNC2CCN(c3cccc(NC(=O)C4CC4)c3)CC2)cc1,1.12
22,O=C(Nc1cc(Cl)cc(Cl)c1)Nc1cccc(C(F)(F)F)c1,1.06
23,O=[N+]([O-])c1ccc(N2CCCN(C(=S)Nc3ccccc3)CC2)nc1,0.0788

row,SMILES,viability index
1,COc1cncc(-c2cncc(-c3ccc(Oc4ccccc4)cc3)n2)c1,0.899
2,CC12C(=O)N(c3cccc(C(=O)O)c3)C(=O)C1C1c3ccccc3C2c2ccccc21 (centres undefined),1.15
3,Cc1ccc2c(c1)C(C)(c1ccc(Cl)cc1)CC(C)(C)N2C(=O)COc1ccc2ccccc2c1 (centres undefined),0.826
4,Cc1ccc(-c2noc(C3CCN(C(=O)Nc4ccc(C#N)cc4)CC3)n2)o1,0.957
5,Cc1ccnc(Nc2nc(-c3ccc(Cl)cc3)cs2)c1,0.938
6,CN(C)CCNc1cc(-c2ccccc2)nc2ccccc12,0.909
7,CN(C)CCNc1cc(-c2ccc3ccccc3c2)nc2ccccc12,0.0331
8,O=C(Nc1ccc(-c2nc3cc(NC(=O)c4cccs4)ccc3[nH]2)cc1)c1cccs1,1.05
9,CC(=O)c1ccc(N2CCN(Cc3cc(-c4ccnc5cc(Cl)ccc45)ccc3O)CC2)cc1,0.433
10,O=[N+]([O-])c1ccc(Nc2nc(NN=Cc3ccccc3I)nc(Nc3ccccc3)n2)cc1,0.985
11,COc1cnc(-c2ccccn2)nc1N1CCCC1,0.0429
12,COc1cc(Nc2cncc(-c3ccncc3)n2)cc(OC)c1OC,0.524
13,CC(=O)N(C1=C(N(C)C)C(=O)c2ccccc2C1=O)c1ccc(Cl)cc1,0.208
14,CCOC(=O)c1ccc(N(C(=O)Cc2c[nH]c3ccccc23)C(C(=O)NC2CCCCC2)c2cccnc2)cc1 (centres undefined),0.513
15,COc1cc2c(-c3cc(Br)ccc3O)nc3c(c(Cc4ccccc4)nn3-c3ccccc3)c2cc1OC,0.595
16,CCOc1ccc(C=C(C#N)c2nc3ccccc3[nH]2)cc1OC,0.837
17,CN(C)c1ccc(C=C2SC(=Nc3ccc(O)cc3)NC2=O)cc1,0.727
18,CCN(CC)S(=O)(=O)c1ccc2[nH]cc(C(=O)NCCCN3CCN(c4ccc(OC)cc4)CC3)c(=O)c2c1,1.14
19,COc1ccccc1NC1=CC(=NS(=O)(=O)c2ccc(F)cc2)c2ccccc2C1=O,0.189
20,COc1cc(Cl)c(C)cc1NC(=O)C1c2ccccc2C(=O)N(CC(C)C)C1c1cccs1 (centres undefined),0.398
21,CCN(C(C)=O)C1=C(N2CCOCC2)C(=O)c2ccccc2C1=O,0.538
22,CC(C)c1ccc2c(c1)c1c3c([n+](C)ccn32)CCC1,1.22
23,CCOc1cc([N+](=O)[O-])cc(C=Nc2cccc(NC(=O)c3ccco3)c2)c1O,0.989

row,SMILES,viability index
1,O=S(=O)(c1ccc(Cl)cc1)N1CCN(C(=S)NCc2ccco2)CC1,0.959
2,Cc1cccc(NC(=O)C2C3C=CC4(O3)C2C(=O)N(CC2COc3ccccc3O2)C4C(=O)NC2CCCC(C)C2C)c1 (centres undefined),1.33
3,CC(=O)N(C1=C(N2CCOCC2)C(=O)c2ccccc2C1=O)c1cccc(Cl)c1,0.0385
4,COc1ccc2[nH]c(SCC(=O)Nc3cccc(NC(=O)CSc4nc5cc(OC)ccc5[nH]4)n3)nc2c1,0.353
5,CCC(C)NCC(O)(c1ccc(Cl)cc1)c1ccc(Cl)cc1 (centres undefined),0.699
6,CC1CCc2c(sc(NC(=O)c3ccccc3F)c2C(=O)NCc2ccccc2)C1 (centres undefined),1.42
7,CC(C)c1nc(N2CCN(C(=S)NCc3ccccc3)CC2)c(C#N)c2c1COC(C)(C)C2,0.0888
8,O=C(Nc1ccc(-n2cnnn2)cc1)C1CCN(Cc2cc3ccccc3o2)CC1,0.942
9,NC1=NC(c2ccccc2)N(c2ccccc2)C(N)=N1 (centres undefined),1.12
10,Cc1ccc2ccc3ccc(C)nc3c2n1,0.0302
11,CSc1ccc(C=CC(=O)NC(=O)c2ccccc2O)cc1,0.661
12,CCOC(=O)C1=C(C)N(CCNc2ncc(C(F)(F)F)cc2Cl)C(=O)CC1,1.04
13,Cc1cc([N+](=O)[O-])ccc1-c1ccc(C(=O)Nc2ccc(-c3nc4ccccc4[nH]3)cc2)o1,0.622
14,CC(NCCCN(C)C)c1cc(C(C)(C)C)cc2c1CCC2(C)C (centres undefined),0.283
15,C=CCCC(=O)N1CCC(C(=O)Nc2ccc(-c3nc4ccccc4o3)cc2)CC1,0.846
16,Cc1cc(Nc2cccc(Cl)c2)nc2ccc(NC(=O)c3cccnc3)cc12,0.912
17,Oc1c(C(Nc2ccccn2)c2ccc(Br)cc2)ccc2cccnc12 (centres undefined),1.1
18,Cn1c(SCc2cccc([N+](=O)[O-])c2)nc2c(c1=O)SCC2,0.818
19,CCn1c(CSc2nc(C)cc(C)n2)nnc1SCC(N)=O,1.13
20,Cc1ccnc(Nc2nc(-c3c(C)nc4sccn34)cs2)c1,0.822
